Beta apoptosis = inhibitors of cytokine-induced beta cell apoptosis, primary screen, luminescence | protection from apoptosis, % (concentration not given with the values) | AID 435005, 2010 | 0.8% of 300,000 active | INS-1E cytokine-induced death, ATP luminescence, 48 h; percent of positive-control rescue, neutral wells zero;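 active means Every replicate reaches about 75%, or at least half do and their mean reaches it too, limit read from the data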;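 further: higher means more ATP so stronger rescue from cytokine killing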
Gli-Sufu antag = Gli-Sufu pathway antagonists, primary screen, luciferase luminescence, Sufu-KO-LIGHT cells, uHTS; Sufu-KO-LIGHT fibroblasts, Gli luciferase reporter luminescence; inhibition, % at 5 µM; 0.74% of 340,000 active; AID 588413, 2011;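 active means inhibition above about 55%, limit read from the data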
Jurkat NFkB inh = inhibitors of induced NF-kB luciferase reporter, primary screen, TCR NF-kB activation inhibitor project, cell-based, luminescence, uHTS; Jurkat, PMA/ionomycin-induced NF-kB luciferase reporter; inhibition, % at 4 µM; 0.53% of 330,000 active; AID 435003, 2010; in the data active means inhibition above about 50%
697 NFkB inh = inhibitors of PMA/ionomycin-induced NF-kB reporter, 697 cells, primary screen, B-cell NF-kB inhibitor project, cell-based, luminescence, uHTS. AID 435022, 2010. 697 B-cell NF-kB luciferase reporter, 16 h. inhibition, % at 4 µM. 0.33% of 330,000 active; in the data active means inhibition above about 35%
Mdm2-MdmX inh = inhibitors of human Mdm2-MdmX association, primary screen, cell-based, luminescence, split luciferase, SaOS-2, uHTS. Protein Mdm4 (Homo sapiens) + E3 ubiquitin-protein ligase Mdm2 (Homo sapiens), …. SaOS-2 split-luciferase Mdm2/MdmX complementation. inhibition, % at 8 µM. 3% of 330,000 active;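 active means inhibition of at least 50% at 8 µM in the primary screen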
Target sequence (O15151 whole entry, looked up): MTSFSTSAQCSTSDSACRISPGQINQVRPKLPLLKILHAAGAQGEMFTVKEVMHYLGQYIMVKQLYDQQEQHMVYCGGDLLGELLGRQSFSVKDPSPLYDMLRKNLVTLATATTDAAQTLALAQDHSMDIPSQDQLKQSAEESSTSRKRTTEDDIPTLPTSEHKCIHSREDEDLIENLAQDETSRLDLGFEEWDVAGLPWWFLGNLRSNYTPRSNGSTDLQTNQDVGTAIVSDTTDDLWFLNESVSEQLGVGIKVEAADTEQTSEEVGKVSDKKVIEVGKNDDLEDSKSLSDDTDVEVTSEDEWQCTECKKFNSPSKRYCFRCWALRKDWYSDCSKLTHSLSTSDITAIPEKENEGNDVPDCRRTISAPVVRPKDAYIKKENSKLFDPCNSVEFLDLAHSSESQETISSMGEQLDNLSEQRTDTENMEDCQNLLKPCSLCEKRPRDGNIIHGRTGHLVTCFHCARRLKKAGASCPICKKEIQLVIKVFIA
Target sequence (Q00987 whole entry, looked up): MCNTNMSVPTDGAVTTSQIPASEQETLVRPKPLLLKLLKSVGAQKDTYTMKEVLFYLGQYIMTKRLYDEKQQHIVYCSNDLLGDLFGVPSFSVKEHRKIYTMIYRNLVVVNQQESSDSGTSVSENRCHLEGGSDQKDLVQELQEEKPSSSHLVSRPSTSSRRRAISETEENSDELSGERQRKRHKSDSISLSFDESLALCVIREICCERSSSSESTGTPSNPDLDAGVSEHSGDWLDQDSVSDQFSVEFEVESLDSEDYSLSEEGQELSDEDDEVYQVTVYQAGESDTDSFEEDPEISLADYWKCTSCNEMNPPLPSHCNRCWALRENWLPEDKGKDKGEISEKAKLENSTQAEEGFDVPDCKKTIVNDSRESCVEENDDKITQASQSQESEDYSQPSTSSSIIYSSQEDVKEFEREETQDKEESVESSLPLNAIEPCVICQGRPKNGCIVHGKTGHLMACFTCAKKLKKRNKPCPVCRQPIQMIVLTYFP
Jurkat NFkB conf = PMA/ionomycin-induced NF-kB reporter inhibitors, Jurkat retest, confirmation, T-cell NF-kB inhibitor project, cell-based, luminescence, single concentration; shares compounds with Jurkat NFkB inh; Jurkat NF-kB luciferase, 16 h; inhibition, % at 4 µM; 27% of 2,700 active; AID 435020, 2010;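 active means inhibition reaching about 45% at 4 µM in either replicate, limit read from the data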
Of the large screens only hits and unclear results are named; the others gave an inactive call (follow-up assays come after a bar, where shown). Shown are actives, neighbours in structure and some others; about 4% of the full set was active somewhere.

CN(C)S(=O)(=O)c1cccc(C(=O)Nc2ccc3c(c2)CCC3)c1	none | Jurkat NFkB conf inactive
Cc1c(C)c(C)c(C(=O)C2CCN(c3ccc([N+](=O)[O-])cn3)CC2)c(C)c1C	Jurkat NFkB inh 72.8 | Jurkat NFkB conf inactive
CC(C)(C)NC(=O)C(c1cccs1)N(Cc1ccc(F)cc1)C(=O)c1csnn1 (configuration not stated)	none (no result: Beta apoptosis)
Fc1ccccc1N=C1NN=C(c2ccccc2)CS1	Beta apoptosis 97.4 | Jurkat NFkB conf inactive
Cc1ccc(C)c(C(=O)COC(=O)CN2C(=O)C3C4C=CC(C4)C3C2=O)c1 (configuration not stated)	none
Cc1nn(Cc2ccc(Cl)cc2Cl)c(C)c1NC(=O)c1nn(C)cc1Cl	none
Fc1ccccc1COc1ccc2ccccc2c1CNc1nn[nH]n1	none
N=c1c(C(=O)NCCc2ccccc2)cc2c(=O)n3ccccc3nc2n1CCCN1CCOCC1	Jurkat NFkB inh 53 | Jurkat NFkB conf inactive
CCOC(=O)C1=C(CC)Nc2ccccc2N=C1NC(=O)c1oc2ccccc2c1C	none
CCOc1cc(/C=C2/C(=O)ON=C2C)ccc1O	none
C=CCn1c(C)cc(C(=O)CN2C(=O)NC3(CCCc4ccccc43)C2=O)c1C (configuration not stated)	none
CSc1nc(N)n2nc(-c3ccc(Cl)cc3)cc2n1	none | Jurkat NFkB conf inactive
CCn1c(/C=C/c2c[nH]c3ccccc23)nc2ccccc2c1=O	none | Jurkat NFkB conf inactive
Fc1ccccc1-c1nc(-c2ccc(Cl)cc2)no1	none | Jurkat NFkB conf inactive
Cc1cccc(C(=O)Nc2cccc(NC(=O)c3ccccc3)c2)c1	none
O=C(Nc1ccccc1)c1ccc2ccccc2n1	none | Jurkat NFkB conf inactive
COc1ccc(CCNC(=O)C2=CCN(S(=O)(=O)c3ccc(F)cc3)CC2)cc1OC	none
C/C(=N\Nc1nncc2ccccc12)c1cccc(OC(F)F)c1	none (no result: Beta apoptosis) | Jurkat NFkB conf inactive
COc1cccc(NC(=O)COC(=O)C2CCCCC2)c1	none | Jurkat NFkB conf inactive
COc1ccc(NC(=O)c2cc(-c3ccncc3)nc3ccccc23)c(OC)c1	none
O=C(O)CC1SC(=Nc2ccccc2)N(c2ccccc2)C1=O (configuration not stated)	none
Cc1c(C(=O)OCC(C)C)[nH]c2c1C(=O)CC(c1cccs1)C2 (configuration not stated)	Jurkat NFkB inh 51 | Jurkat NFkB conf inactive
Cc1cnc(C(=O)OCc2ccc(Br)cc2)cn1	none
COc1ccc(NC(=O)N2C3CCCC2CC(NC(=O)c2ccccc2)C3)cc1 (configuration not stated)	none
O=C(/C=C/c1ccccc1Cl)c1cccnc1	none
Nc1ccc(-c2nc3cc(N)ccc3s2)cc1	none | Jurkat NFkB conf inactive
CN1CCN(c2ccc(NC(=O)c3ccc4ccccc4c3)cc2)CC1	none | Jurkat NFkB conf inactive
Cc1occc1C(=O)N/N=C/c1ccc(-c2ccccc2)cc1	none | Jurkat NFkB conf inactive
COc1ccc(Cl)cc1NC(=O)CN(C)C(=O)c1cc2c(F)cccc2s1	Jurkat NFkB inh 58.1 | Jurkat NFkB conf inactive
N#Cc1cc2cc3c(cc2nc1SCC(=O)N1CCCC1)OCCO3	none | Jurkat NFkB conf inactive
Cc1ccc(S(=O)(=O)NC(=O)Nc2c(C)cccc2C)cc1	none
CC1(C2CC2)NC(=O)N(CC(=O)N2CCN(c3cccc(C(F)(F)F)c3)CC2)C1=O (configuration not stated)	none
Cc1cccc(C(=O)NNC(=O)CCCCC(=O)NNC(=O)c2cccc(C)c2)c1	none (no result: Gli-Sufu antag)
O=C(CSc1nnc(-c2csc3c2CCCC3)o1)Nc1ccccc1	none | Jurkat NFkB conf inactive
CCC[C@H]1CC(=O)C=C(c2ccc(OC)cc2)ON1C(=O)OC(C)(C)C	none (no result: Beta apoptosis, Jurkat NFkB inh, 697 NFkB inh, Mdm2-MdmX inh)
COC(=O)c1ccccc1NC(=O)CSc1n[nH]c(-c2ccco2)n1	none
CCC1CCCCN1C(=O)CCCOc1ccccc1 (configuration not stated)	none
Cc1cc2cc(CN(Cc3ccc4c(c3)OCO4)C(=O)c3ccco3)c(=O)[nH]c2cc1C	none
CCOc1ncccc1C(=O)N1CCN(c2cccc(C)c2C)CC1	none (no result: Beta apoptosis, Jurkat NFkB inh, 697 NFkB inh, Mdm2-MdmX inh)
O=C(COC(=O)c1ccc(Cl)cc1[N+](=O)[O-])NCc1ccco1	none
c1ccc(OCc2nc3ccccc3s2)cc1	none
COc1ccc(NC(=O)Nc2nnc(Cc3ccc(F)cc3)s2)cc1	none
Cc1sc2ncnc(NC3CCN(Cc4ccccc4)CC3)c2c1C	Beta apoptosis 77, Gli-Sufu antag 78, Jurkat NFkB inh 53 | Jurkat NFkB conf inactive
Nc1ccc(-c2nc3cc([N+](=O)[O-])ccc3o2)cc1	none | Jurkat NFkB conf inactive
C/C(=N\Nc1nc(C(C)(C)C)cs1)c1ccccc1	none | Jurkat NFkB conf inactive
CN(Cc1cccc(F)c1)C(=O)c1ccc(S(=O)(=O)N2CCCCCC2)cc1	none
Cc1ccc(-n2nc3ccc(N)cc3n2)cc1	none
O=c1c2ccccc2ncn1CCOc1ccccc1[N+](=O)[O-]	none
COc1ccc(N2CCN(C(=O)c3cccnc3SCc3cccc(Br)c3)CC2)cc1	none
CCOC(=O)C1Oc2ccccc2C(c2ccoc2)=C1C(=O)OC (configuration not stated)	none (no result: Beta apoptosis, Jurkat NFkB inh)
Cc1cc(N2CCN(Cc3cn(C)nc3-c3ccccc3F)CC2)cc(C)n1	Jurkat NFkB inh 68.9 | Jurkat NFkB conf inactive
NC(=O)C1CCN(C(=O)CCSCc2ccc(Cl)c(Cl)c2)CC1	none
CNC(=O)c1cc(S(=O)(=O)Nc2ccc(C)cc2C)ccc1C	none
CC(CCc1ccccn1)(CCc1ccccn1)C(=O)c1ccccc1	none (no result: Beta apoptosis, Jurkat NFkB inh, 697 NFkB inh, Mdm2-MdmX inh)
CCc1ccccc1NC(=O)Cn1nnc(C(=O)NCc2cccs2)c1N	Jurkat NFkB inh 51 | Jurkat NFkB conf inactive
CCN(CC(=O)Nc1ccccc1C(F)(F)F)C(=O)CCS(=O)(=O)c1ccc(Cl)cc1	none
O=C(Nc1ccc2c(c1)OCCO2)c1ccc2ccccc2n1	none | Jurkat NFkB conf inactive
CCOC(=O)C(=N/O)/C(C)=N/NC(=O)C(=O)Nc1cc(Cl)ccc1Cl	none (no result: Beta apoptosis)
Cc1ccccc1NC(=O)Nc1nc2ccc(S(C)(=O)=O)cc2s1	none
Cc1ccc(S(=O)(=O)N2CCN(c3ncnc4scc(-c5ccccc5)c34)CC2)cc1	none
COc1ccc(OCC(=O)Nc2ccc(OC)c(S(=O)(=O)N3CCCCC3)c2)cc1	Jurkat NFkB inh 50.1 (no result: Beta apoptosis) | Jurkat NFkB conf inactive
CCOc1ccc(-n2nc3cc(C)c(N)cc3n2)cc1	none | Jurkat NFkB conf inactive
O=C(Nc1ccc(N2CCCCCC2)cc1)c1ccccc1Cl	none
Cn1cnc([N+](=O)[O-])c1S(=O)(=O)Oc1ccc(Cl)cc1	none (no result: Beta apoptosis, Jurkat NFkB inh, 697 NFkB inh, Mdm2-MdmX inh)
Cc1ccnc(NC(=O)Nc2ccc(Br)cc2Cl)c1	none | Jurkat NFkB conf inactive
Cc1ccc2c(c1)N(CC(=O)OCC(=O)NCc1ccccc1)C(=O)CO2	none
O=C(CCNc1n[nH]c(=O)[nH]c1=O)N/N=C/c1ccc(C(F)(F)F)cc1	none (no result: Beta apoptosis)
NS(=O)(=O)c1ccc(CCNC(=O)CN2CCN(S(=O)(=O)c3ccccc3F)CC2)cc1	none
O=C(COC(=O)CCc1ccccc1)NNC(=O)c1ccccc1	none
CCn1c(O)c(/C=N/N=C2CCCC2)c2ccc(C3=NNC(=O)CC3)cc21	none
O=C(Cc1ccc(S(=O)(=O)N2CCOCC2)s1)N1CCN(S(=O)(=O)c2ccccc2[N+](=O)[O-])CC1	none (no result: Beta apoptosis, Jurkat NFkB inh, 697 NFkB inh, Mdm2-MdmX inh)
NS(=O)(=O)c1ccc(CCNC(=O)CNC(=O)c2ccc(Oc3ccccc3)cc2)cc1	none

Bioassay records (PubChem)
